In PubChem BioAssay AID1053197 (The Scripps Research Institute Molecular Screening Center, 2014):
Screen size: about 370,000 compounds; about 2,600 (0.7%) were called active. This is one part of a sample in which actives are shown more often than they occur. Unmarked numbers belong to inactive results.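 The calls were made as follows: active = inhibition above a cutoff: mean of compounds within the control limits plus 3 SD of those (cut at about 17% in these data); inactive = the rest.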

What follows are compounds tested against Sialate O-acetylesterase (Homo sapiens) (UniProt Q9HAT2) (assay: human SIAE inhibitors, primary screen, biochemical, fluorescence polarization, FP-Rh probe, 1536-well HTS (AID 1053197;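 also: 0% = plate median of compound wells and 100% = probe without SIAE protein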)). Settings: SIAE FP-Rh probe binding, at 9.66 µM, active compounds read high.
Sequence of Sialate O-acetylesterase (Homo sapiens) (Q9HAT2 whole entry, looked up): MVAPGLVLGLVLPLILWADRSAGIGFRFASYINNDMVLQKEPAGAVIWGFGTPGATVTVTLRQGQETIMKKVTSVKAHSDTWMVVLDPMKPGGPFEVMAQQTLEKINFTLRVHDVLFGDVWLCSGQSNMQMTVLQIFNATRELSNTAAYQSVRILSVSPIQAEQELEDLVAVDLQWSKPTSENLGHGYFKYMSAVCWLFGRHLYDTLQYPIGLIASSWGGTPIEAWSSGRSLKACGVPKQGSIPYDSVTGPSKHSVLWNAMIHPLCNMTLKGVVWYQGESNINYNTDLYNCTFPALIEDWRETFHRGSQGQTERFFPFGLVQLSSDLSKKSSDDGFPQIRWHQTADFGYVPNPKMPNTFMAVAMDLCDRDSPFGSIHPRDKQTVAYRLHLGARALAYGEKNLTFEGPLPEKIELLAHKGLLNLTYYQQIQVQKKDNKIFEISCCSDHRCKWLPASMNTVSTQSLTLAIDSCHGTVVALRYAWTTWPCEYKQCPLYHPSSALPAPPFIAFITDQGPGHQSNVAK

SMILES | inhibition
c1ccc2[nH]c(-c3nc4ccccc4[nH]3)nc2c1 | 47.9% (active)
CCOc1cccc(-c2nnc(SCC(=O)NC3CC3)n2C)c1 | -3.03%
CC[C@@H](CCC(=O)N(c1ccccc1)c1ccccc1)C1CC1 | -1.88%
COc1cc(OC)cc(C(=O)NCC(=O)N2CCCCCCC2)c1 | 0.93%
CC1CCCN(Cc2nc3c(c(=O)n(C)c(=O)n3C)n2CC(=O)c2ccccc2)C1 (configuration not stated) | 7.4%
COC(=O)c1cc(S(=O)(=O)N2CCN(C(=O)C3CCCO3)CC2)cn1C (configuration not stated) | -4.53%
COc1ccc(N2CCN(c3ccc([N+](=O)[O-])nc3)CC2)cc1 | 27.9% (active)
O=C(NC1CCC1)c1ccc(C#CC2CC2)cn1 | 3.02%
Cn1c(CC(=O)Nc2ccc(F)cc2)nnc1SCC(=O)NC1CCCCC1 | 2.38%
NCCCNC(=S)NCCCN(Cc1ccc(Cl)cc1)c1ccc(Br)cn1 | -4.09%
Cc1ccccc1OCC(=O)NCC(=O)OCC(=O)c1ccc2ccccc2c1 | -1.57%
CC(NS(=O)(=O)c1ccc(Cl)cc1)C(=O)Nc1ccc2c(c1)OCCO2 (configuration not stated) | 17.1% (active)
CCCCC[C@H](C)N1C[C@@H](COCc2ccccc2)Oc2cc(N3CC[C@@H](N(C)C)C3)ccc2S1(=O)=O | 23.3% (active)
CCOC(=O)C1CSCCS(=O)(=O)N1Cc1ccc(Cl)cc1 (configuration not stated) | -6.12%
CCN(CC)CCCC(C)n1c2nc(=O)[nH]c(=O)c-2nc2cc(Cl)ccc21 (configuration not stated) | 29.6% (active)
Cc1ccc(NC(=O)Cc2cccc(F)c2)c(S(=O)(=O)N2CCOCC2)c1 | -2.62%
CCOC(=O)[C@]12CCCCC/C=C\1N(Cc1ccc(OC)cc1)C(=O)[C@H]2CC(=O)NCCCN1CCCC1=O | 4.21%
CN(c1ccc(O)cc1)c1nc(-c2cccnc2)cs1 | 7.08%
CCOC(=O)c1cc2cc(-c3c(C(=O)OCC)oc4cc(O)cc(O)c4c3=O)ccc2o1 | 17.1%
COc1cccc(CNC(=O)CNS(=O)(=O)c2ccc3nc(C)sc3c2)c1OC | 2.11%
COc1ccc(Cn2ccc3ccc(-c4ccc5ccn(Cc6ccccc6C)c5c4)cc32)cc1 | 1.75%
NS(=O)(=O)c1ccc(NC(=S)NNC(=O)c2cccs2)cc1 | 4.71%

SMILES | inhibition
Cc1ccc(/C=N/NC(=O)c2cc3ccccc3cc2O)o1 | 21.5% (active)
Cc1ccccc1NC(=O)COC(=O)c1ccc(Sc2ncn[nH]2)c([N+](=O)[O-])c1 | 0.99%
Nn1c(SCC(=O)Nc2ccc(S(N)(=O)=O)cc2)nnc1-c1n[nH]c2c1CCC2 | -5.56%
O=C(NC1CCCC1)C1CSCCS(=O)(=O)N1Cc1ccccc1 (configuration not stated) | -3.54%
CCCCOCCCNC(=O)C[C@H]1C[C@@]2(C(=O)OC)C(=C[C@H](C(C)(C)C)O[C@@H]2C)N(CCc2ccc(OC)c(OC)c2)C1=O | -1.28%
CCOC(=O)C(=O)N(Cc1ccccc1)c1ccccc1C(=O)Nc1cc(OC)ccc1OC | -7.2%
Cc1cc(C)cc(NC(=S)NCCCN2CCOCC2)c1 | -2%
C=CCOC/C=C/C#CCN(CC=C)Cc1ccc(OC)cc1OC | -0.76%
Cc1cc(C)cc(C(=O)NCC(=O)OCC(=O)N2CCCCC2)c1 | 2%
CCC1(C)COC(c2ccc(OC)c(OC)c2)OC1 (configuration not stated) | -0.64%
O=C(CSc1nnc(-c2ccccn2)n1-c1ccccc1)Nc1ccc2cn[nH]c2c1 | 1.79%
CC(C)c1cc(N=O)cc(C(C)C)c1O | 25.2% (active)
CC(C)=CCc1ccc(O)c(=O)cc1C(C)C | 6.87%
Cc1ccc(-n2c(SCC(=O)Nc3ccc(S(=O)(=O)Nc4nccs4)cc3)nnc2-c2cccnc2)cc1 | -10.3%
COc1ccc(C(=O)NNc2cc(C)nc(NNC(=O)c3ccc(OC)cc3)n2)cc1 | -3.36%
Cc1ccc(-n2c(COc3ccccc3)nnc2SCC(=O)Nc2ccc3c(c2)OCCO3)cc1 | -2.64%
COC(=O)C1=C(C(=O)OC)C2(OC1c1ccc(Br)cc1)C(=O)c1ccccc1C2=O (configuration not stated) | 14.3%
NS(=O)(=O)c1ccc(NC(=S)NC(=O)c2cccnc2)cc1 | 1.85%
COc1cccc(/C=C2\CC3(OC(C)=O)CCCN2C3)c1 (configuration not stated) | 5.6%
CN1[C@H](Cc2ccccc2)COc2cccc(N3CCSCC3)c2S1(=O)=O | -5.79%
Cc1cccc(N2C(=O)SC(N(CC(=O)O)c3cccc(C)c3)C2=O)c1 (configuration not stated) | 1.65%
Cc1ccc(NC(=O)[C@H](Cc2ccccc2)NC(=O)CC[C@H]2O[C@@H](n3ccc(=O)[nH]c3=O)[C@H](O)[C@@H]2O)cc1C | 0.53%

SMILES | inhibition
CCC(Oc1ccccc1)C(=O)OCC(=O)Nc1c(C)nn(-c2ccccc2)c1C (configuration not stated) | 5.85%
N#CCC[C@H]1CC[C@]2(CCCN(Cc3ccc(Cl)cc3)C2)O1 | 1.15%
Cc1cc(=O)[nH]c(SCC(=O)Nc2ccc(F)cc2F)n1 | -0.82%
Cc1ccc(OCC(=O)Nc2ccc(-c3nnc(-c4ccco4)o3)cc2)cc1 | 32.9% (active)
C#CCN([C@H](C(=O)OC)C(C)CC)S(=O)(=O)c1ccccc1Br (some centres not stated) | -0.84%
COc1cc(/C=C/C(=O)OCC(=O)NCCCc2ccccc2)ccc1O | 9.1%
COc1cc(/C=C(\C#N)C(=O)Nc2ccc3ccccc3c2)c([N+](=O)[O-])cc1OC | -1.47%
CCOc1ccc(Cn2c(SCCCCC#N)nc3c2c(=O)n(C)c(=O)n3C)cc1OCC | 25.8% (active)
Nc1ncnc2c1ncn2[C@@H]1O[C@H](C(=O)N[C@@H](CCc2ccccc2)C(=O)NCC(=O)N2CCOCC2)[C@@H](O)[C@H]1O | 2.34%
CCCC(=O)NC(=S)Nc1ccc(CN2CCOCC2)cc1 | -1.23%
O=C(NCc1ccco1)/C(=C/c1cccc([N+](=O)[O-])c1)NC(=O)c1ccco1 | -7.3%
O=C(Nc1ccc(Br)cc1)OCCN1C(=O)CCC12CCC(c1ccccc1)CC2 (configuration not stated) | 2.49%
Cc1cc(C(=O)NN=C/C=C/c2ccco2)n[nH]1 | 3.3%
CCOC(=O)[C@]12CCCC3=C1N(CCC3)C(=O)[C@@H](CC(=O)NCC13CC4CC(CC(C4)C1)C3)C2 | -1.2%
Cc1ccc(C(=O)N/C(=C/c2ccc(-c3cccc([N+](=O)[O-])c3)o2)C(=O)NCCCN(C)C)cc1 | 21.2% (active)
COc1ccc(S[C@]2(C(=O)N(C)C)CC(=O)N(c3ccc(OC)cc3)[C@@H]2c2ccc(OC)cc2)cc1 | -0.86%
Nc1ncnc2c1ncn2[C@@H]1O[C@H](C(=O)NCC(F)(F)F)[C@@H](O)[C@H]1O | 51.2% (active)
C[C@H](C(=O)N(C)c1ccccc1)[C@@H](O)c1ccc(Cl)cc1 | -3.9%
CCCCn1c(N)c(N(CC(C)C)C(=O)CSc2ccc([N+](=O)[O-])cc2)c(=O)[nH]c1=O | 17.8% (active)
COc1cc(/C=N\Nc2nc(-c3cccs3)c(NC(C)=O)s2)ccc1O | 18.3% (active)
COc1ccc(OC)c(CN2CCN(C(=O)CNC(=O)c3cc(C)cc(C)c3)CC2)c1 | 21.8% (active)
O=S1(=O)c2c(cccc2N2CC[C@H](O)C2)O[C@@H]2CCN1C2 | 6.21%

SMILES | inhibition
c1csc(-c2nnc(SCc3nc4ccccc4[nH]3)o2)c1 | -0.76%
Oc1ccc(/C=N/N(Cc2ccccc2)c2ccccc2)cc1 | 19.4% (active)
CCN(C(=O)COC(=O)c1cc(S(=O)(=O)N2CCc3ccccc32)ccc1OC)C1CCS(=O)(=O)C1 (configuration not stated) | -1.8%
N#Cc1ccc(OC[C@@H](O)CN2CCC(C(O)(c3ccccc3)c3ccccc3)CC2)c(F)c1 | -5.05%
CCOC(=O)N1CCN(C(=O)CSc2ccc(Cl)cc2)CC1 | 19% (active)
CCOC(=O)c1c(C)nn(-c2ncccc2NC(=O)CCC(=O)O)c1C | 19.8% (active)
CCc1ccc(N(CC)c2ncnc3nc[nH]c23)cc1 | -3.78%
O=C(CCn1nnc2ccccc2c1=O)N[C@@H](Cc1c[nH]c2ccccc12)C(=O)O | 2.35%
COc1ccc(C2CC(c3cccc(OC)c3)=NN2c2ccc(S(N)(=O)=O)cc2)cc1 (configuration not stated) | 6.8%
C=CCN1C(=O)[C@@H](CC(=O)N2CCN(C(=O)c3ccco3)CC2)[C@]2(C(=O)OC)CCCCC=C12 | 2.59%
O=C1CC[C@@]23CCCN2C(=O)CCC[C@H]3[C@H]1Cc1ccccc1 | 4.29%
CC(=N\NC(=O)c1cc(Br)ccc1O)/C(=N/O)C(=O)Nc1ccccc1 | 9.77%
COc1ccc(CN2C/C(=C/c3ccccc3)N3C(=O)C[C@@H](c4ccccc4)N=C23)c(OC)c1 | 3.22%
CCOC(=O)C1=C(O)/C(=C/c2ccc(OCC(=O)Nc3ccc(C)cc3)cc2)N=C1C | -21.7%
CCC(=O)Nc1ccc(C(=O)CSc2nnc(CNc3ccc(Cl)cc3)o2)cc1OC | -0.55%
COC(=O)CN1C(=O)C(O)=C(C(C)=O)C1c1ccc([N+](=O)[O-])cc1 (configuration not stated) | -9.46%
CC(=O)N1CCCN(C2=Nc3ccccc3Sc3ccccc32)CC1 | 13.5%
Cc1ccc(NC(=S)NCCN2CCOCC2)cc1 | 57.3% (active)
O=C(NCc1ccco1)/C(=C\c1cccc([N+](=O)[O-])c1)NC(=O)c1ccco1 | -0.85%
CS(=O)(=O)N(CC(=O)Nc1ccc(F)cc1F)c1cccc([N+](=O)[O-])c1 | 5.36%
Cc1ccccc1CS(=O)(=O)Cc1ccc(C(=O)Nc2ccc(Cl)cc2)o1 | -4.56%
